# High-throughput results from PubChem BioAssay.
# This is a sample that favours compounds with a hit; in the whole collection about 4.3% have one here.
# FGF22 binding – binders of human FGF22 protein, primary screen, FGF22 synaptogenesis inhibitor project, biophysical, thermal shift, single point. recombinant FGF22 thermal shift, SYPRO orange fluorescence; percent of sucrose octasulfate shift, DMSO zero. activity (Tm shift, normalised), % at 9.99 µM. 340,000 tested, 1.5% active;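 active means mean Tm shift, scaled 0 neutral to 100 positive control, at about 1.3% or above, every replicate too, limit read from the data; inconclusive means no clear call, values can overlap the other calls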
# MITF act – activators of MITF-driven TRPM1 promoter reporter, primary screen, cell-based, SK-MEL-5, luciferase, single point; 300,000 tested, 0.75% active; activation, % at 12.5 µM; SK-MEL-5 TRPM1-promoter luciferase, 24 h; % of positive control, neutral wells = 0;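 active means mean activation of at least 80% with every replicate also reaching 80%; inconclusive means mean reaches 80% but some replicate falls short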;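 further: 0% = neutral control wells and 100% = parthenolide positive control wells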
# Wnt act – Wnt/beta-catenin pathway activators, primary screen, cell-based, plate reader, single point. Wnt/beta-catenin reporter cell assay, activator. activation, % at 9.35 µM. 300,000 tested, 1.2% active. AID 743398, 2014; in the data active means activation above about 30%, passing the limit was not always enough; inconclusive means no clear call, values can overlap the other calls;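 further: 0% = neutral control wells and 100% = positive control wells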
# SMARCA2 activ – SMARCA2 (BRM) function activators, primary screen, cell-based, luminescence, high throughput; MG213 cells, MMTV-luciferase reporter, dexamethasone, overnight; activation, % at 9.1 µM; 370,000 tested, 1% active; in the data active means activation above about 7.8%;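 further: 0% = vehicle wells and 100% = reference activator wells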
# AF4-AF9 inh – inhibitors of AF4 peptide binding to AF9, primary screen, biochemical, AlphaScreen, biotin-AF4 peptide, FLAG-AF9, single point; Protein AF-9 (Homo sapiens), P42568; inhibition, % at 10 µM; 350,000 tested, 0.47% active; AID 651704, 2012;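 active means every replicate reaching a set inhibition limit, whatever the replicate mean, cut at about 25% in these data; inconclusive means mean inhibition reaches that limit but some replicates miss it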;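 further: 0% = plate neutral control median and 100% = total signal loss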
# Target sequence (P42568 whole entry, looked up): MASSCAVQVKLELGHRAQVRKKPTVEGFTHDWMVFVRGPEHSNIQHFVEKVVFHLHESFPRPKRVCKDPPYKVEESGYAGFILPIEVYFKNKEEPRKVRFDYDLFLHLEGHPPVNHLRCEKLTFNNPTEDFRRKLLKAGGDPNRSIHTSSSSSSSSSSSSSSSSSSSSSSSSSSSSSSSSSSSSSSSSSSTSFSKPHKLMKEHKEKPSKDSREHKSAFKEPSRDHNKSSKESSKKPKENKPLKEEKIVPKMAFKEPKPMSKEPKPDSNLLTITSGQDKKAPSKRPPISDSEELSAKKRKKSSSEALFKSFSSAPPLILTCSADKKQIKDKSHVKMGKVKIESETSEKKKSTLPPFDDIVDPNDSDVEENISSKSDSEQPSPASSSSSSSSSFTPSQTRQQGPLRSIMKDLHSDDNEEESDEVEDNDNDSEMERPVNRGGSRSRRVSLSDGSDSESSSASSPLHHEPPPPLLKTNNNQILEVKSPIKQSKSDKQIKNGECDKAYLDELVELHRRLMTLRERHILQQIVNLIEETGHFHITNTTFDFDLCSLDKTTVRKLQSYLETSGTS
# esBAF inh – Bmi1 luciferase reporter increase in mESCs, primary screen, esBAF inhibitor project, mouse ES cells, Bmi1 luciferase knock-in, single point. 350,000 tested, 2% active. AID 602393, 2012. 24 h; 100% = twice the neutral-well signal. reporter increase, % at 12.5 µM; in the data active means activation above about 40%; inconclusive means no clear call, values can overlap the other calls;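 further: 0% = median of the plate's neutral control wells and 100% = double that signal; a rise in the Bmi1 reporter signal indicates esBAF inhibition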
# An asterisk follows results filed as active; u = inconclusive; x = not tested or not shown.
SMILES,FGF22 binding,MITF act,Wnt act,SMARCA2 activ,AF4-AF9 inh,esBAF inh
CC(NC(=O)CSc1n[nH]c(N)n1)c1ccccc1 (stereo unspecified),0,-8,-1,-1,-2,7
CN(C)c1ccc(C(=O)OCc2ccccc2)cc1,x,60,x,-1,x,50*
CC(C)CC1NC(=O)N(CC(=O)c2ccc3c(c2)OCCO3)C1=O (stereo unspecified),x,x,33*,3,x,29
C[C@@H]1CN([C@H](C)CO)C(=O)c2cc(NS(=O)(=O)c3ccccc3)ccc2O[C@@H]1CN(C)C(=O)Nc1ccc(F)cc1,0,x,x,x,-1,1
COc1ccc(CN(C)C[C@@H]2Oc3ccc(NS(=O)(=O)c4cn(C)cn4)cc3CC(=O)N([C@@H](C)CO)C[C@@H]2C)cc1,0,x,x,x,0,-1
O=C(NC1CCCC1)N1CC(=O)N2[C@H](C1)[C@@H](c1ccc(/C=C/c3ccccc3)cc1)[C@@H]2CO,x,x,x,x,25*,x
C=CCSc1nnc2c(n1)OC(c1cccnc1)Nc1ccccc1-2 (stereo unspecified),x,13,54*,1,x,x
COc1ccc2cc3c(N)c(C(=O)NCc4ccco4)sc3nc2c1,x,65,x,5,x,72*
CCOc1ccccc1N1C(=O)CC(Sc2n[nH]c(-c3ccccc3)n2)C1=O (stereo unspecified),44*,6,-8,5,6,x
NC(=O)C1CCCN(C(=O)c2ccc(-c3cccc(Cl)c3Cl)o2)C1 (stereo unspecified),0,80,38*,0,-19,75*
C[C@H](CO)N1C[C@H](C)[C@H](CN(C)C(=O)Nc2ccc3c(c2)OCO3)Oc2ccc(NC(=O)Cc3cn(C)c4ccccc34)cc2C1=O,0,x,x,x,7,36
O=C(c1ccccc1)c1ccc(N2CCCC2)cc1,x,94*,20,5,x,60*
O=C(Nc1ccc2c(c1)OCO2)c1ccc(=O)[nH]n1,0,13,-1,2,-1,12
O=C(c1ccco1)N1CCCC(Nc2ccc3c(c2)OCCO3)C1 (stereo unspecified),0,29,14,4,4,43*
O=C(C[C@H]1CC[C@H]2[C@@H](COC[C@@H](O)CN2Cc2cccc(C(F)(F)F)c2)O1)NCCc1ccccc1,0,x,x,x,-11,11
COCC(=O)Nc1ccc2c(c1)OC[C@@H](C)N(Cc1cncnc1)C[C@H](C)[C@@H](OC)CN(C)C2=O,x,x,x,x,x,-2
O=C(Nc1ccccc1[N+](=O)[O-])NC1CCCCN(Cc2ccc(Cl)cc2)C1=O (stereo unspecified),x,x,x,-3,x,x
COCC#Cc1ccc(CC[C@H]2O[C@H]3CC[C@@H](CO)O[C@H]3C[C@H]2n2cc(C(C)(C)O)nn2)cc1,x,x,x,-1,-5,x
CCOCc1nnc(NC(=O)CSc2ccccc2)s1,x,x,-2,-2,x,-7
CS(=O)(=O)N1[C@H](C#N)[C@@H](c2ccc(C#CC3CC3)cc2)[C@@H]1CO,0,x,x,x,0,-7
Nc1nc2ccc(C(=O)Nc3ccc(N4CCOCC4)cc3)cc2s1,0,6,9,2,-2,51*
CN1CCN(Cc2nnc(-c3ccccc3)o2)CC1,0,-11,-1,2,-1,4
C[C@@H]1CCCCO[C@@H](CN(C)C(=O)c2ccncc2)[C@@H](C)CN([C@@H](C)CO)C(=O)c2cc(NC(=O)NC3CCCCC3)ccc2O1,0,x,x,x,x,-5
Cc1nc2ccccc2nc(C)c1=NO,x,-4,x,4,x,x
Cc1ccc(Cc2c(-c3ccccc3)nc3c(C)cc(Br)cn23)cc1,0,x,-1,-1,-4,x
SMILES,FGF22 binding,MITF act,Wnt act,SMARCA2 activ,AF4-AF9 inh,esBAF inh
COC(=O)/C(=C1/Oc2ccc(C(C)(C)C)cc2S1)C(F)(F)F,0,72,37*,1,-22,x
COCc1[nH]nc2c1C(c1ccc(F)cc1)N(c1ccccc1)C2=O (stereo unspecified),42,x,-1,-1,-2,x
COc1ccc(NC(=O)Nc2cccc3c2O[C@@H](CN(C)S(=O)(=O)c2cccs2)[C@@H](C)CN([C@@H](C)CO)C3=O)cc1,0,x,x,x,-1,12
CC(C)OCCCn1c(-c2ccco2)nc2nc3ccccc3nc21,x,8,x,7.9*,x,-7
CC(C)(C)c1csc(N/N=C/c2ccc(O)cc2)n1,0,97*,11,0,8,u
NS(=O)(=O)c1ccc(NC(=O)C2Cc3ccccc3CN2C(=O)c2ccco2)cc1 (stereo unspecified),0,x,-1,-1,-4,0
CC(C)c1ccc(NC(=O)c2cccc(Br)c2)cc1,0,71,56*,6,-5,x
Oc1sc(C=Nc2ccccc2)c2ccccc12,x,40,58*,4,x,77*
CS(=O)(=O)N1CCC(C(=O)Nc2ccc(F)cc2F)CC1,x,-1,x,-2,x,x
Cn1c(=O)c(=O)n(C)c2cc(S(=O)(=O)N3CCN(Cc4ccc5c(c4)OCO5)CC3)ccc21,x,x,x,-5,x,x
COC(=O)c1ccc(CN2C(=O)NC3(CCC(C)CC3)C2=O)o1 (stereo unspecified),x,x,-1,-1,x,2
COc1ccccc1OCCC(=O)N1CCN(c2ccccc2OC)CC1,0,1,3,-3,1,x
C[C@H](NC(=O)C[C@@H]1C=C[C@@H](NC(=O)C2CC2)[C@H](CO)O1)c1ccccc1,0,x,x,x,0,1
C[C@H](CO)N1C[C@H](C)[C@@H](CN(C)CC2CC2)OCCCC[C@H](C)Oc2ccc(NC(=O)Nc3ccc4c(c3)OCO4)cc2C1=O,0,x,x,x,29*,-2
O=C(CCNS(=O)(=O)c1ccc2[nH]c(=O)oc2c1)Nc1cccc(Br)c1,0,-5,0,7.8*,-2,-2
CCc1ccc(NC(=S)N(Cc2ccccc2)Cc2ccccn2)cc1,44*,-7,3,-5,4,-8
COCCCNC(=S)NNC(=O)c1csc(C)n1,0,-12,41*,-5,5,-5
c1csc(C2Nc3ccccc3-c3nc4ccccc4n32)c1 (stereo unspecified),x,36,80*,1,x,x
Cc1cccc(N2CCN(C(=O)CCN3C(=O)C4C5C=CC(C5)C4C3=O)CC2C)c1 (stereo unspecified),44*,-3,-4,-2,0,x
OC(c1ccccc1)c1nc(-c2cc3ccccc3o2)cs1 (stereo unspecified),0,x,-1,4,-4,47*
O=C(/C=C/c1cccs1)Nc1cccnc1,0,92*,12,2,0,x
C/C(=N\NC(=O)c1cccs1)c1ccc2c(c1)OCO2,0,34,7,4,-2,x
